Assay outcomes deposited in PubChem by National Center for Advancing Translational Sciences (NCATS).
BRCT PPI red: disrupts BRCA1 BRCT binding to phosphoprotein, red fluorophore readout; Potency, µM (series often up to 76.9 µM), for inactives: top-dose activity change, negative = inhibition, hits mostly inhibitors; BRCT-phosphopeptide binding, red fluorescence polarization; hit rate 0.03% among 75,000; P38398; AID 892; also: % is scaled to controls: 0 for no effect and ±100 for the full control effect
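Rhodamine-labelled pBACH1 10-mer (100 nM) bound to BRCT domain (100 nM) at pH 7.3; compounds incubated 12 min room temperature, polarization read. Free peptide defines full inhibition; unlabelled decapeptide titrated as control.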
BRCT inh green: blocks human BRCA1 BRCT binding to phosphopeptide, green readout; Potency, µM (top dose mostly 76.9 µM), for inactives: at the top dose activity change, negative = inhibition, actives largely listed as inhibitors; BRCA1 BRCT-phosphopeptide binding, green fluorescence polarization; P38398; hit rate 0.05% among 75,000;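 also: potency is read from the fitted curve at half-maximal effect; plate controls were peptide without protein for full effect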
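Compounds were incubated for 12 min at room temperature with a complex of 100 nM fluorescein-tagged pBACH1 decapeptide and 250 nM His-tagged BRCT protein. Buffer was phosphate pH 7.3 with EDTA, DTT and Tween 20. Disruption of binding lowers the polarization signal.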
Tau fil binding: binds recombinant human tau filaments; P10636; recombinant tau filaments, thioflavin S fluorescence, 15 h; filaments grown with octadecylsulfate alongside compound; Potency, µM (highest dose often 57.1 µM), inactives show top-dose activity change, negative = inhibition; hit rate 2% among 71,000; AID 596;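 also: potency is read from the fitted curve at half-maximal effect; % is scaled to controls: 0 for no effect and ±100 for the full control effect; actives lower thioflavin S fluorescence by blocking filaments or displacing dye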
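Assay mix: 1 uM His-tagged tau, 30 uM sodium octadecylsulfate, thioflavine S dye in HEPES/NaCl/DTT buffer. Compound is added prior to the inducer. Fluorescence after 15 h at 37 C.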
YjeE inh: displaces an ADP probe from E. coli YjeE (TsaE). P0AF67. purified YjeE enzyme, qHTS inhibition assay. Potency, µM. hit rate 0.05% among 71,000. AID 605
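Purified YjeE (10 uM) with BODIPY Texas Red-labeled ADP probe (2 uM); compounds pin-transferred, 15 min at room temperature. Binding inhibition read as decreased fluorescence polarization; ADP titration as control.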
Pol III holo inh: DNA polymerase III holoenzyme inhibition; reconstituted DNA polymerase III holoenzyme replication, biochemical; Potency, µM (top dose mostly 57.1 µM), for the others: at the top dose activity change, negative = inhibition; hit rate 0.25% among 71,000; also: potency is read from the fitted curve at half-maximal effect; % is scaled to controls: 0 for no effect and ±100 for the full control effect
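Reconstituted *E. coli* holoenzyme (0.35 nM Pol III, 1 nM beta, 154 nM SSB, 2 nM primase) was preincubated with compound for 15 min at RT. Synthesis on 1.4 nM ssM13Gori ran 35 min, then was stopped with PicoGreen/EDTA and read as dsDNA fluorescence.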
Hsp90 Hop PPI: changes Hsp90-Hop TPR2A binding signal, up or down; AlphaScreen TPR2A-His6 binding biotin-Hsp90 C-terminal peptide; Potency, µM (top dose mostly 57 µM), for inactives: top-dose activity change, negative = inhibition; hit rate 0.44% among 71,000; AID 595; active = well fitted curve in either direction with a large enough effect; inconclusive = small, poorly fitted or top-dose-only effect, or another doubt; also: potency is read from the fitted curve at half-maximal effect; % is scaled to controls: 0 for no effect and ±100 for the full control effect
* = called active by the depositor; i = inactive; u = inconclusive; x = no result given; ! = not active in a repeat; [ ] = dose if it differs, or a comment. Compounds with a hit are over-represented: about 2.4% of the library has one in this group of screens. Unless noted, calls follow the shape of the dose curve; as a rule, active = well fitted curve in the direction sought with a large enough effect; inconclusive = small, poorly fitted or top-dose-only effect, or another doubt; inactive = no such curve, though single readings can be large; an effect the other way counts as inactive or inconclusive.

SMILES	BRCT PPI red	BRCT inh green	Tau fil binding	YjeE inh	Pol III holo inh	Hsp90 Hop PPI
N#Cc1c(/N=C/c2cccs2)sc2c1CCC2	1%	-6%	16µM*	i	-1%	-9%
C#CCN1C(C)=C(C(=O)OC)[C@@H](c2cccc([N+](=O)[O-])c2)C(C(=O)OCC)=C1C	1%	-2%	-30%	i	0%	-9%
CC1CCN(CC[S-])CC1.O.O.[Cl][Pt]	0%[15.4 µM]	0%[15.4 µM]	-11%[11.4 µM]	i	-18%[11.4 µM]	u
CC(=O)c1ccc(O)c(CN(C2CCCCC2)C2CCCCC2)c1O	-1%[15.4 µM]	0%[15.4 µM]	4%[11.4 µM]	i	-15%[11.4 µM]	-2%[11 µM]
CN(C)c1ccc(/C=N/n2ncc3ccccc32)cc1	1%	2%	-26%	i	3%	25µM*
COc1cccc(Cn2c(=O)c(-c3cccc(C#N)c3)nc3cnc(N4CCN(C)CC4)nc32)c1	1%	-1%	3.2µM*	i	-2%	-1%
O=[N+]([O-])c1cccc(/C=N\Nc2ccc3ccccc3n2)c1O	0%[15.4 µM]	0%[15.4 µM]	3.2µM*	i	-7%[11.4 µM]	u
O=C(c1ccco1)N1CCN(C(=O)c2cc(-c3ccccn3)nc3ccc(Cl)cc23)CC1	0%	0%	10µM*	i	-4%	-28%
CN(CCOc1ccc(C[C@H](Nc2ccccc2C(=O)c2ccccc2)C(=O)O)cc1)c1ccccn1	-3%	-3%	40µM*!	i	-2%	-9%
CCCCN(C(=O)c1ccc(Cl)cc1)C1CC2CCC(C1)N2C (configuration not stated)	1%	-1%	16µM*	i	-1%	-2%[2.3 µM]
Cc1ccc2nc(-c3ccc(NC(=O)c4ccc(N)cc4)c(S(=O)(=O)O)c3)sc2c1	0%[15.4 µM]	-1%[15.4 µM]	-1%[11.4 µM]	i	-10%[11.4 µM]	2%[11 µM]
S=C(c1ccc(-c2ccccc2Cl)o1)N1CCOCC1	1%	-2%	16µM*	i	-8%	-29%
CN(C)c1ccc(Nc2nc(-c3cccnc3)cs2)cc1	0%	-3%	2.5µM*	i	1%[11.4 µM]	-12%[11 µM]
CC[C@@H]1CN2CCc3cc(OC)c(OC)cc3[C@H]2C[C@@H]1C[C@@H]1NCCc2cc(OC)c(OC)cc21	1%	-2%	15%	i	0%	-14%
COCCn1c(=N)c(C(=O)NCc2ccco2)cc2c(=O)n3ccccc3nc21	-1%	-1%	95%	i	-8%	-3%
Cc1cc(=O)n2[nH]c(C)c(-c3ccc(Cl)cc3)c2n1	-1%	-3%	68%	i	20µM*	22%
NCCNCCNCCN	-2%	-2%	2%	i	2%	6.3µM*
O=C(Nc1ccc(Cl)cc1C(=O)O)c1ccc2c(c1)C(=O)N(Cc1ccco1)C2=O	-1%	-4%	u	i	32µM*	-20%
O=c1oc2c3c4c(cc2s1)CCCN4CCC3	-1%	-3%	25µM*	i	-6%	-28%
CCCn1c(-c2ccc(F)cc2)nc2c(NCC(C)(C)CN(C)C)nc(C)nc21	0%	-1%	-8%	i	-12%	-5%
Cc1ccc(-c2noc(CN(C(=O)CCCCCN3C(=O)c4ccccc4C3=O)C(C)C)n2)cc1	-3%	-1%	u	i	-2%	6%
CC(=O)c1ccc2c3c(ccc(O)c13)CC2	1%	0%	4µM*	i	-3%[11.4 µM]	u
COc1ccc(N2Cc3cccc(C(=O)O)c3C2=O)cc1	-7%	-6%	-15%	i	16µM*	-3%
O=C(/C=C\c1ccc(O)cc1)c1ccc(O)cc1O	1%	7%	10%	i	-7%	-5%
COc1ccc(CCNc2nc(-c3sc(N)nc3C)cs2)cc1OC	-1%	-1%	16µM*	i	-3%	-29%
SMILES	BRCT PPI red	BRCT inh green	Tau fil binding	YjeE inh	Pol III holo inh	Hsp90 Hop PPI
Nc1ccc2nn(-c3cccc4ccccc34)nc2c1	-5%	0%	x	x	x	x
O=C(Cc1cc(=O)[nH]c(=O)[nH]1)N1CCC(Cc2ccccc2)CC1	-1%	3%	25µM*	i	-6%	-8%
COCCNc1ncnc2ccc(-c3ccccc3C(F)(F)F)cc12	2%	1%	0%	i	-4%	-12%
C/C(=C\C(=O)c1ccc(F)cc1)Nc1ccc(N2CCOCC2)cc1	1%	-1%	6.3µM*	i	-2%	-11%
COc1ccccc1OC[C@H](O)CN1CCN(CC(=O)Nc2c(C)cccc2C)CC1	-1%	-2%	-6%	i	15%	1%
CCN(CC)c1ccc(NC(=O)c2nc3nc(C)cc(C(F)F)n3n2)cc1	2%	-1%	16µM*	i	-3%	-25%
O=C(c1ccco1)N1CCN(C(=O)c2cc(-c3ccncc3)nc3ccc(Br)cc23)CC1	0%	1%	-19%	i	-1%	-6%
CN1C(=O)CSc2ccc(NC(=O)N3CCN(c4ccccn4)CC3)cc21	0%	-2%	-27%	i	6%	-9%
Cc1onc(-c2ccccc2Cl)c1C(=O)Nc1ccc(-n2nncc2-c2ccco2)cc1	1%	-8%	u	i	11%	-12%
Fc1ccc([C@H]2CCNC[C@H]2COc2ccc3c(c2)OCO3)cc1	-4%	-3%	32µM*	i	-4%	-7%
Cc1cc(N2CCOCC2)c2c(N)c(Br)cc(C)c2n1	-1%	-2%	3.2µM*	i	4%[11.4 µM]	4%[11 µM]
Cn1c(NC(=O)c2ccccc2Br)cc(=O)n(C)c1=O	u	2.5µM*	-10%	i	3%	-5%
Cc1ccc([C@@H](O)c2cnc(C)n2Cc2ccccc2)cc1	1%[15.4 µM]	0%[15.4 µM]	5%[11.4 µM]	i	-6%[11.4 µM]	0%[11 µM]
COc1ccc2nc(SCC(=O)N3CCCCCC3)c(C#N)cc2c1	-2%	5%	1%	i	-3%	6%
C[C@]12CC[C@H]3c4ccc(O)cc4CC[C@@H]3[C@H]1CC[C@@H]2OC(=O)CCc1ccccc1	-1%[15.4 µM]	-1%[15.4 µM]	-2%[11.4 µM]	i	0%[11.4 µM]	-5%[11 µM]
C=C[C@]1(C)C[C@H](OC(=O)CO)[C@]2(C)C3C(=O)CC[C@]3(CC[C@H]2C)[C@H](C)[C@H]1O (some centres not stated)	1%[15.4 µM]	1%[15.4 µM]	-9%[11.4 µM]	i	-8%[11.4 µM]	-1%[11 µM]
CN(C)c1cccc(O)c1	1%	2%	32µM*	i	-9%	-3%
COc1ccc(NC(=O)Nc2ccc3nccnc3c2)cc1	1%	-1%	3.2µM*	i	-4%[11.4 µM]	-9%[11 µM]
